Screens (PubChem)
A selection: hits, their analogues and other compounds. The true share with any hit is near 2.9%.
mIDH1 inhibitor = human IDH1 R132H inhibition; O75874; IDH1-R132H enzyme, NADPH consumption, diaphorase/resazurin fluorescence; Potency, µM (doses to about 76.6 µM), usual class: inhibitors; actives 0.093% (n = 390,000); AID 602179; further: nearly all actives have a fitted effect of over 65% in size
Target sequence (O75874 whole entry R132H, stated change not applied): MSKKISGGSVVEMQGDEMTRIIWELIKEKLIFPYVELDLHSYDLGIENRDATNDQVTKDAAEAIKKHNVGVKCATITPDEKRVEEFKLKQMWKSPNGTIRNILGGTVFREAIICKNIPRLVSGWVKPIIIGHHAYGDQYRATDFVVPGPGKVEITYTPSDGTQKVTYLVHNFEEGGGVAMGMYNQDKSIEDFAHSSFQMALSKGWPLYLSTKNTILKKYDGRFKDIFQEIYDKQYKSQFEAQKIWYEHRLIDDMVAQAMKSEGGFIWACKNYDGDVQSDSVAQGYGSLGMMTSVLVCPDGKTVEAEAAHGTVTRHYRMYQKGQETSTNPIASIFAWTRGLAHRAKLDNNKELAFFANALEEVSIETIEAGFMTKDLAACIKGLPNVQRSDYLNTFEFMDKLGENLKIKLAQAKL
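IDH1-R132H (0.5 ug/mL dispensed) in pH 7.5 Tris buffer was preincubated 30 min with compound, then given a substrate mix of 0.016 mM NADPH and 2 mM alpha-KG for 80 min at room temperature; remaining NADPH was read by diaphorase/resazurin fluorescence.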
D3 ag = agonists of human D3 dopamine receptor | D3R DiscoveRx beta-arrestin cells, luminescence, 90 min | P35462 | AID 652048 | actives 0.58% (n = 410,000) | max activation, %; in the data active means max activation above about 30%
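Agonist-mode cell screen: cells plated at 1500/well and incubated overnight at 37 °C, then exposed to library compounds for 90 min at 37 °C. Detection reagent was added for 30–60 min at room temperature, and luminescence was read.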
D3 antag = antagonists of human D3 dopamine receptor | P35462 | D3R cells, DiscoveRx beta-arrestin luminescence, antagonist mode; active compounds read low | max response, negative = inhibition, % | actives 2.5% (n = 360,000); in the data active means max response below about -50%; inconclusive means no clear call, values can overlap the other calls
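Cells plated overnight at 1500 cells/well, then exposed to library compounds with dopamine controls for 90 minutes at 37 degrees C. DiscoveRx reagent added for 30–60 minutes at room temperature; luminescence read, quantitative HTS format.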
B2AR arrestin = recruits beta-arrestin to the human beta2-adrenergic receptor | Potency, µM (doses to about 46.1 µM), actives largely listed as activators | P07550 | beta-arrestin recruitment to beta2AR, cell-based reporter | actives 0.02% (n = 330,000) | AID 492947; further: nearly all actives have a fitted effect of over 65% in size
a7 integrin act = activates integrin-mediated alleviation for muscular dystrophy; actives 0.064% (n = 350,000); alpha7betagal myoblasts, beta-gal FDG fluorescence, 48 h; Potency, µM (series often up to 38.3 µM), usual class: activators; further: nearly all actives have a fitted effect of over 60% in size
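Alpha7betagal+/- myoblasts (passage 13) were plated 16-24 hr, then exposed to compounds (1:260 dilution of DMSO stock) for 48 hours at 37C. After MPER lysis, β-galactosidase reporter activity was read as FDG fluorescence (ex 480/em 540) after 30 minutes.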
IDH1 autofl = counter-screen for mutant IDH1 inhibitors: fluorescence interference; inhibition of signal, % at 51.2 µM; AID 623980; Resorufin detection reagent fluorescence interference, cell-free; shares compounds with mIDH1 inhibitor; 750 tested, under 10 active
WT IDH1 inh = wild-type IDH1 (human) inhibition counterscreen | actives 9% (n = 750) | Potency, µM (top dose mostly 115 µM), usual class: inhibitors | WT IDH1 enzyme, NADPH diaphorase/resazurin fluorescence | shares compounds with mIDH1 inhibitor | AID 623995; further: nearly all actives have a fitted effect of over 55% in size
Target sequence (O75874 whole entry, looked up): as the sequence (O75874 whole entry R132H, stated change not applied) above, with H132R counted along it
IDH1 R132H conf = inhibits human mutant IDH1 enzyme in cherrypick confirmation; Potency, µM (highest dose often 76.6 µM), hits mostly inhibitors; shares compounds with mIDH1 inhibitor; IDH1 R132H enzyme, NADPH diaphorase/resazurin fluorescence; actives 83% (n = 750); AID 624002; further: nearly all actives have a fitted effect of over 50% in size
Large screens that a line does not name were inactive (follow-up assays come after a bar, where shown); ! = not active in a repeat. Unless noted, the call rests on the fitted dose curve; in most records, active means well fitted curve in the direction sought with a large enough effect; inconclusive means small, poorly fitted or top-dose-only effect, or another doubt; inactive means no such curve, though single readings can be large; an effect the other way counts as inactive or inconclusive.

Cc1ccc(N(C(=O)Cc2cccs2)C(C(=O)NC2CCCCC2)c2ccccn2)cc1C (configuration not stated)	mIDH1 inhibitor inconclusive | IDH1 autofl inactive | WT IDH1 inh inactive | IDH1 R132H conf 10µM
Cc1ccc(-c2onc(C)c2C)cc1S(=O)(=O)NCc1ccc(N(C)C)cc1	none (no result: D3 antag, B2AR arrestin, a7 integrin act)
CCCCn1nnnc1C(c1cc2ccccc2o1)N(Cc1ccccc1)Cc1ccccc1 (configuration not stated)	none (no result: mIDH1 inhibitor, B2AR arrestin, a7 integrin act)
Cc1nc(C)c(-c2ccc(SCC(=O)Nc3cccc(C)c3C)nn2)s1	none (no result: D3 antag, B2AR arrestin, a7 integrin act)
Cc1cc(-n2c(=S)sc3c(=O)n(-c4ccc(F)cc4)c(SCC(=O)O)nc32)ccc1Cl	mIDH1 inhibitor 26µM | IDH1 autofl inactive | WT IDH1 inh inconclusive | IDH1 R132H conf 7.9µM
O=C(NC1CCCC1)C(c1ccco1)N(C(=O)c1ccco1)c1ccccc1 (configuration not stated)	mIDH1 inhibitor inconclusive | IDH1 autofl inactive | WT IDH1 inh inactive | IDH1 R132H conf 40µM
Cc1ccc(CNC(=O)C(=O)NCC(c2cccnc2)N2CCN(c3ccccc3F)CC2)cc1 (configuration not stated)	none (no result: D3 antag, B2AR arrestin, a7 integrin act)
CCC1C/C(=C\c2cccnc2)C(=O)/C(=C/c2cccnc2)C1 (configuration not stated)	mIDH1 inhibitor 52µM, D3 antag inconclusive | IDH1 autofl inactive | WT IDH1 inh inactive | IDH1 R132H conf 32µM
CS(=O)(=O)c1ccc(C(=O)OCc2nnc(-c3ccccc3)o2)cc1[N+](=O)[O-]	mIDH1 inhibitor inconclusive, D3 antag -60 | IDH1 autofl inactive | WT IDH1 inh inactive | IDH1 R132H conf 25µM
CCCCC(=O)NC(=S)NNC(=O)CC#N	none
Cc1ccc(N(C(=O)c2snc(C(N)=O)c2N)C(C(=O)NC2CCCC2)c2ccc(C)o2)cc1 (configuration not stated)	mIDH1 inhibitor inconclusive, a7 integrin act inconclusive | IDH1 autofl inactive | WT IDH1 inh inactive | IDH1 R132H conf 20µM
CSc1ccc(/C=N/n2c(Cc3ccc(Br)cc3)n[nH]c2=S)cc1	D3 antag inconclusive
CCOc1ccc(CCN2C(=O)C(=O)N([C@@H](Cc3ccc(O)cc3)CN3CCC[C@@H]3CN3C(=O)C(=O)NC[C@@H]3Cc3ccccc3)C[C@@H]2Cc2ccccc2)cc1	mIDH1 inhibitor 32µM (no result: B2AR arrestin) | IDH1 autofl inactive | WT IDH1 inh inactive | IDH1 R132H conf 10µM
COc1cccc(CC(NC(C)=O)C(=O)NC2CCN(C(=O)C3CCCCC3)CC2)c1OC (configuration not stated)	none
CCN1CCCC1CNC(=O)c1cc2c(-c3ccc(Cl)cc3)nn(C)c2s1 (configuration not stated)	D3 antag inconclusive
CC(C)Oc1ccccc1OC1(C)CCN(Cc2ccc(OC(F)(F)F)cc2)C1 (configuration not stated)	none (no result: mIDH1 inhibitor, B2AR arrestin, a7 integrin act)
C[C@@H](NC(=O)c1nc[nH]c1C(=O)N[C@@H](Cc1ccccc1)C(=O)OC(C)(C)C)c1ccccc1	none
COc1ccc(-c2csc3nc(C)nc(N4CCCCC4)c23)cc1OC	mIDH1 inhibitor inconclusive | IDH1 autofl inactive | WT IDH1 inh inactive | IDH1 R132H conf 32µM
Cc1ccc(C)c(N(C)C(=O)c2cc3c(=O)[nH]c4ccc(C)cc4c3s2)c1	mIDH1 inhibitor 21µM | IDH1 autofl inactive | WT IDH1 inh inconclusive | IDH1 R132H conf 11µM
COc1ccc(N(C(=O)c2ccco2)C(C(=O)NC2CCCCC2)c2ccccc2)cc1 (configuration not stated)	mIDH1 inhibitor inconclusive (no result: B2AR arrestin) | IDH1 autofl inactive | WT IDH1 inh inactive | IDH1 R132H conf 20µM
N#CC(=C1C=C(Br)C(=NO)C=C1Cl)c1ccc(Cl)cc1	mIDH1 inhibitor inconclusive (no result: B2AR arrestin) | IDH1 autofl inactive | WT IDH1 inh inconclusive | IDH1 R132H conf 28µM
Cc1ccc(C(=O)NCC(=O)N2CCC3(CC2)NCCc2[nH]cnc23)cc1C	none
CCCOc1ccc(-c2nnn(CC(=O)c3ccc4c(c3)OCCO4)n2)cc1	none
Cc1cc(C(C)(C)C)cc(S(=O)(=O)Nc2ccc(O)c(C(=O)O)c2)c1C	mIDH1 inhibitor inconclusive | IDH1 autofl inactive | WT IDH1 inh inactive | IDH1 R132H conf 28µM
CC(C)C[C@@H](CN1CCC[C@@H]1CN1C(=O)C(=O)NC[C@@H]1Cc1ccccc1)N1C[C@H](Cc2ccc(O)cc2)N(CC2CCCCCC2)C(=O)C1=O	mIDH1 inhibitor 28µM (no result: B2AR arrestin) | IDH1 autofl inactive | WT IDH1 inh inactive | IDH1 R132H conf 11µM
COc1cccc(C(C(=O)NC2CCCCC2)N(C(=O)c2ccco2)c2ccccc2OC)c1 (configuration not stated)	mIDH1 inhibitor inconclusive | IDH1 autofl inactive | WT IDH1 inh inactive | IDH1 R132H conf inconclusive
Cc1[nH]n(-c2ccccc2)c(=O)c1C1(C(F)(F)F)C(=O)N(c2ccccc2)C2=C1C(=O)CC(C)(C)C2 (configuration not stated)	none
CCOc1ccccc1N(C(=O)c1snc(C(N)=O)c1N)C(C(=O)NCc1ccccc1)c1ccc(O)cc1 (configuration not stated)	mIDH1 inhibitor inconclusive | IDH1 autofl inactive | WT IDH1 inh inactive | IDH1 R132H conf 13µM
O=C(NCC(=O)N(Cc1ccco1)C(C(=O)NC1CCCC1)c1ccncc1)c1cccs1 (configuration not stated)	none
S=c1[nH]nc(-c2ccccc2)n1Cc1ccccc1	D3 antag inconclusive
COC(CNC(=O)c1coc2nc3ccccc3nc12)OC	none
Cc1cccc(-n2ncc3c2CCCC3NC(=O)CCc2cccnc2)c1C (configuration not stated)	none
CCc1ccc(CNC(=O)CN2C(=O)c3cccnc3Oc3ccc(Cl)cc32)cc1	mIDH1 inhibitor inconclusive (no result: D3 antag, B2AR arrestin, a7 integrin act) | IDH1 autofl inactive | WT IDH1 inh inactive | IDH1 R132H conf inactive
CCOC(=O)c1cc(-c2ccc(C)cc2)n(CCC(=O)Nc2ccc(C(C)C)cc2)c1C	none (no result: D3 antag, B2AR arrestin, a7 integrin act)
Cc1cccc(N(C(=O)c2snc(C(N)=O)c2N)C(C(=O)NC2CCCC2)c2ccc(C)o2)c1 (configuration not stated)	mIDH1 inhibitor inconclusive | IDH1 autofl inactive | WT IDH1 inh inactive | IDH1 R132H conf 25µM
Cn1c(SSc2ccc(-c3cccnc3)n2C)ccc1-c1cccnc1	mIDH1 inhibitor 10µM, D3 antag inconclusive (no result: B2AR arrestin) | IDH1 autofl inactive | WT IDH1 inh inactive | IDH1 R132H conf 35µM
COCCn1c(-c2ccc(OC)cc2)cnc1SCC(=O)Nc1ccc(OC)cc1OC	none
